Measured values as given in ChEMBL document CHEMBL3988442, “University of Dundee, Small-Polar-MMV Screening Library” (2021).
For some of these results: Results with a measured potency or affinity are listed apart.

Columns and labels:
Set-up in all cases: scale not given: direction of the effect not stated beside the values
[1] = target: Protein translocase subunit SecA (Escherichia coli (strain K12)) (UniProt P10408); assay: Assay to Identify E. coli SecA ATPase Inhibitors; format: functional; conditions: 30 µM
Chain of Protein translocase subunit SecA (Escherichia coli (strain K12)) (P10408 whole entry): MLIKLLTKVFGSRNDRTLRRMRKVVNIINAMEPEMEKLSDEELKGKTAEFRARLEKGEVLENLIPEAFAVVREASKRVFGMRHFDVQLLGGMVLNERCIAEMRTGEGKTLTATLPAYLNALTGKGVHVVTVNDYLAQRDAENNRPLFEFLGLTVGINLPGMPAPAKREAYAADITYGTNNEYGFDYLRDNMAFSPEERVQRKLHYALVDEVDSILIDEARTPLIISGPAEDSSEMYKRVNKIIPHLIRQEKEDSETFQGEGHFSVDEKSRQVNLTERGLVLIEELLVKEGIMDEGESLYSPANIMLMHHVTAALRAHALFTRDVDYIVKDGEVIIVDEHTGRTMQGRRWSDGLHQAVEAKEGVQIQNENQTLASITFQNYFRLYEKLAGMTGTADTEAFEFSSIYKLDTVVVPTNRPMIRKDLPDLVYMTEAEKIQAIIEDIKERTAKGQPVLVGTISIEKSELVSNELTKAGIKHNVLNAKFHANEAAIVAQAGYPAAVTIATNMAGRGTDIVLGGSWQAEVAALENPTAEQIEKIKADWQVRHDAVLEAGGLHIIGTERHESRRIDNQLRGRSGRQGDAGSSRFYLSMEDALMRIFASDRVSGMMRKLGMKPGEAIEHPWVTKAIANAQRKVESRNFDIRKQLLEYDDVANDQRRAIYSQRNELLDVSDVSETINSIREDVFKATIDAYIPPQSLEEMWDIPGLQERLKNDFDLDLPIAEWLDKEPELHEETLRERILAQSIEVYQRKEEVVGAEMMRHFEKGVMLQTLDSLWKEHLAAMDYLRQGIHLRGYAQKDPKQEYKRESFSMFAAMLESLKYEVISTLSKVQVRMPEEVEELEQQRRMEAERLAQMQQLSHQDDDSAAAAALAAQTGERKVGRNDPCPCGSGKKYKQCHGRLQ

[2] = target: T1, Ubiquitin-activating enzyme e1, putative (Leishmania donovani (strain BPK282A1)) (UniProt E9BSI1); assay: Leishmania donovani Ubiquitin Activating Enzyme (LdE1); format: functional; conditions: 30 µM
T1 sequence (whole entry): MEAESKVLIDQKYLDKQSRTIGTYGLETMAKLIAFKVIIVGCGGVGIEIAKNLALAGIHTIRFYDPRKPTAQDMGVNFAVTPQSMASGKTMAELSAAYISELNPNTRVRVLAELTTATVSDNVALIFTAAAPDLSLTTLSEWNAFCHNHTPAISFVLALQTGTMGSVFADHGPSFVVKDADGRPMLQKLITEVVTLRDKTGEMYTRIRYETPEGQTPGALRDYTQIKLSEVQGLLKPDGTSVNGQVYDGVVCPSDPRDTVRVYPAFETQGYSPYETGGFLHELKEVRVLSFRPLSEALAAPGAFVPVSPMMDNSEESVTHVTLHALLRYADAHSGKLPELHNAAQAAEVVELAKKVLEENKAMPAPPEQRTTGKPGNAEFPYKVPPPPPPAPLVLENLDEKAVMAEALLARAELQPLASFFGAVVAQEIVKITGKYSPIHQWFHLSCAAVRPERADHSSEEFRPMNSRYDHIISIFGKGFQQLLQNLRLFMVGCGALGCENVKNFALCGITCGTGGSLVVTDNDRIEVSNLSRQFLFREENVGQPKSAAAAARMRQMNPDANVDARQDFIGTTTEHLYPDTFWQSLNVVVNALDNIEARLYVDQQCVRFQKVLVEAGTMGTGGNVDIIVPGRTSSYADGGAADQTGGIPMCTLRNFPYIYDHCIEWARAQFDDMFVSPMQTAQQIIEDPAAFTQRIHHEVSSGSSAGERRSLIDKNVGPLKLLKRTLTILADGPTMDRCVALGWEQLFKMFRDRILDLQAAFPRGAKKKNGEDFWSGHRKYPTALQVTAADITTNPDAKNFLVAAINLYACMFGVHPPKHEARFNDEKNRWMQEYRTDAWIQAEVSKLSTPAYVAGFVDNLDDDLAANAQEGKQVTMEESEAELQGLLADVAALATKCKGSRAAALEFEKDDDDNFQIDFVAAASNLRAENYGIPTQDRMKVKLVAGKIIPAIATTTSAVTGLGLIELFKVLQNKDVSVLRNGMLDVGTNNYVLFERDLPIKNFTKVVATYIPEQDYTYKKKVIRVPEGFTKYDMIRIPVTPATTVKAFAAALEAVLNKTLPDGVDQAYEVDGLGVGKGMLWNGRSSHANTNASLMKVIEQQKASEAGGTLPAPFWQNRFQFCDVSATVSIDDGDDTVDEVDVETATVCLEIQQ

[3] = target: AMP-activated protein kinase, AMPK (Homo sapiens) (UniProt P54646+O43741+P54619+Q9UGJ0+Q9Y478+Q13131+Q9UGI9); assay: AMP-dependent Kinase enzyme assay. An in vitro enzyme assay that detects ADP turnover that is directly proportional to AMPK activity. This uses naive AMPK that is activated during the assay with MK-8722; format: functional; conditions: 30 µM
[4] = target: Sialic acid-binding Ig-like lectin 9 (Homo sapiens) (UniProt Q9Y336); assay: Hs-Siglec9 ALPHAscreen SOP 20170721; conditions: 10 µM
Chain of Sialic acid-binding Ig-like lectin 9 (Homo sapiens) (Q9Y336 whole entry): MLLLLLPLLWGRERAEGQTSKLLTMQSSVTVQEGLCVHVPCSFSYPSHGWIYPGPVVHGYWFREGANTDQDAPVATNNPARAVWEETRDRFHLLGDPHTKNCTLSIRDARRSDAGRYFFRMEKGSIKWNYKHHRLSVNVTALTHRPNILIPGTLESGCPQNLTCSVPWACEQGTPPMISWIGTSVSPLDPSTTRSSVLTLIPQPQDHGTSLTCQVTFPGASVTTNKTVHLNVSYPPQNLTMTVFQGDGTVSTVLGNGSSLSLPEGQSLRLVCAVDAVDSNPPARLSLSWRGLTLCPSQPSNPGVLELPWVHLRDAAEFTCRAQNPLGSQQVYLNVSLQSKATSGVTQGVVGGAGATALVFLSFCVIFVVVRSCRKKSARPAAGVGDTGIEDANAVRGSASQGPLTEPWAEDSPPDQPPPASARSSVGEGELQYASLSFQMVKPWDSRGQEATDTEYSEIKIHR

Trypanosoma cruzi = assay: Trypanosoma cruzi phosphomannomutase and mannose-1-phosphate guanylyltransferase assay; format: functional; conditions: 10 µM
[5] = target: T2, Arginase-2, mitochondrial (Homo sapiens) (UniProt P78540); assay: in vitro enzyme assay to detect the production of urea directly proportional to the activity of Arginase II; format: functional; conditions: 33.3 µM; further: in the data most compounds retested in dose-response had high values
T2 sequence (whole entry): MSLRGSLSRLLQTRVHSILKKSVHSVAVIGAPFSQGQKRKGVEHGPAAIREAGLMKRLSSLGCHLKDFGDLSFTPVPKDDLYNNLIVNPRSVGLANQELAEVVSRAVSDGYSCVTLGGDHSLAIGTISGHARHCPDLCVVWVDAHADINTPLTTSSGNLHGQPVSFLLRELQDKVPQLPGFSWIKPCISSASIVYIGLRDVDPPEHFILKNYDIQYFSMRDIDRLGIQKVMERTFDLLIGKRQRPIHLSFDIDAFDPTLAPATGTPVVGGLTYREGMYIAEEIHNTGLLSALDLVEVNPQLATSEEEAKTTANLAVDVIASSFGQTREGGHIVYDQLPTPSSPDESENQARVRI

[6] = target: T3, Proteasome subunit beta (Trypanosoma cruzi) (UniProt O96673); assay: Trypanosoma cruzi proteasome chymotrypsin-like activity (TcProtChymo) assay.; further: in the data most compounds retested in dose-response had high values; format: functional; conditions: 9.37 µM
T3 sequence (whole entry): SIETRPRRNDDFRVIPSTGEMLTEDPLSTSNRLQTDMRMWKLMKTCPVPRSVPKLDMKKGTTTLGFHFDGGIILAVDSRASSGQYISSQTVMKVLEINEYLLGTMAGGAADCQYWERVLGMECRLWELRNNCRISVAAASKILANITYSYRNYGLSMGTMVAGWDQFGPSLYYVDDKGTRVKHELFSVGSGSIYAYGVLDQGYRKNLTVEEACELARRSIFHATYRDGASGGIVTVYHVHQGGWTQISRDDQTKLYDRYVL

Homo sapiens = species: Homo sapiens; assay: To identify inhibition of the IFN signalling (Jak-Stat) pathway via expression of an eGFP reporter gene under the control of an IFN-stimulated response element (ISRE) containing MxA promoter.; format: functional; conditions: 30 µM
[7] = target: T4, Tyrosyl-tRNA synthetase, putative (Trypanosoma cruzi (strain CL Brener)) (UniProt Q4DSP6); assay: Trypanosoma cruzi tyrosyl tRNA synthetase (TcYRS) _High Tyrosine SOP; format: functional; conditions: 30 µM; further: in the data most compounds retested in dose-response had high values
T4 sequence (whole entry): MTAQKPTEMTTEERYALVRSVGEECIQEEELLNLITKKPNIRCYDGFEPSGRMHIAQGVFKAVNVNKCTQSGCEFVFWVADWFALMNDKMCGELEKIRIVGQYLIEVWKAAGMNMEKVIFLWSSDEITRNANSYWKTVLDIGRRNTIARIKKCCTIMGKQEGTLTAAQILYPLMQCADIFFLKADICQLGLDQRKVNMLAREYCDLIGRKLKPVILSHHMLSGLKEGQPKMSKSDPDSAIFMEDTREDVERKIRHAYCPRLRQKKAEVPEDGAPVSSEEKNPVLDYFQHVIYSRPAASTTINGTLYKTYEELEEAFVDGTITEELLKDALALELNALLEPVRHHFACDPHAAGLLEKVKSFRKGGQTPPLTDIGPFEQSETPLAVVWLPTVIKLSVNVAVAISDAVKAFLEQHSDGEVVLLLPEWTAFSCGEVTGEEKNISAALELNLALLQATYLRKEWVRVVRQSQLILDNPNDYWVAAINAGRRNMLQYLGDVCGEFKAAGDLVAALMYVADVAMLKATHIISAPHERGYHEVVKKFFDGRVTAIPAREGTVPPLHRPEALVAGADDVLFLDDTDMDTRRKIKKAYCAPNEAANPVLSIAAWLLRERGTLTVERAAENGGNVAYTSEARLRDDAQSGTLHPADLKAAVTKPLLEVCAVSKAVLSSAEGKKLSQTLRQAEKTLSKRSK

[8] = target: T4, Tyrosyl-tRNA synthetase, putative (Trypanosoma cruzi (strain CL Brener)); assay: Trypanosoma cruzi tyrosyl tRNA synthetase (TcYRS) SOP; format: functional; conditions: 30 µM
[9] = target: Chromo domain-containing protein 1 (Saccharomyces cerevisiae (strain ATCC 204508 / S288c) (Baker's yeast)) (UniProt P32657); assay: ScCHD-1 Enzyme Inhibition Assay; format: functional; conditions: 30 µM; further: in the data most compounds retested in dose-response had high values
Chain of Chromo domain-containing protein 1 (Saccharomyces cerevisiae (strain ATCC 204508 / S288c) (Baker's yeast)) (P32657 whole entry, the tested form may be a part): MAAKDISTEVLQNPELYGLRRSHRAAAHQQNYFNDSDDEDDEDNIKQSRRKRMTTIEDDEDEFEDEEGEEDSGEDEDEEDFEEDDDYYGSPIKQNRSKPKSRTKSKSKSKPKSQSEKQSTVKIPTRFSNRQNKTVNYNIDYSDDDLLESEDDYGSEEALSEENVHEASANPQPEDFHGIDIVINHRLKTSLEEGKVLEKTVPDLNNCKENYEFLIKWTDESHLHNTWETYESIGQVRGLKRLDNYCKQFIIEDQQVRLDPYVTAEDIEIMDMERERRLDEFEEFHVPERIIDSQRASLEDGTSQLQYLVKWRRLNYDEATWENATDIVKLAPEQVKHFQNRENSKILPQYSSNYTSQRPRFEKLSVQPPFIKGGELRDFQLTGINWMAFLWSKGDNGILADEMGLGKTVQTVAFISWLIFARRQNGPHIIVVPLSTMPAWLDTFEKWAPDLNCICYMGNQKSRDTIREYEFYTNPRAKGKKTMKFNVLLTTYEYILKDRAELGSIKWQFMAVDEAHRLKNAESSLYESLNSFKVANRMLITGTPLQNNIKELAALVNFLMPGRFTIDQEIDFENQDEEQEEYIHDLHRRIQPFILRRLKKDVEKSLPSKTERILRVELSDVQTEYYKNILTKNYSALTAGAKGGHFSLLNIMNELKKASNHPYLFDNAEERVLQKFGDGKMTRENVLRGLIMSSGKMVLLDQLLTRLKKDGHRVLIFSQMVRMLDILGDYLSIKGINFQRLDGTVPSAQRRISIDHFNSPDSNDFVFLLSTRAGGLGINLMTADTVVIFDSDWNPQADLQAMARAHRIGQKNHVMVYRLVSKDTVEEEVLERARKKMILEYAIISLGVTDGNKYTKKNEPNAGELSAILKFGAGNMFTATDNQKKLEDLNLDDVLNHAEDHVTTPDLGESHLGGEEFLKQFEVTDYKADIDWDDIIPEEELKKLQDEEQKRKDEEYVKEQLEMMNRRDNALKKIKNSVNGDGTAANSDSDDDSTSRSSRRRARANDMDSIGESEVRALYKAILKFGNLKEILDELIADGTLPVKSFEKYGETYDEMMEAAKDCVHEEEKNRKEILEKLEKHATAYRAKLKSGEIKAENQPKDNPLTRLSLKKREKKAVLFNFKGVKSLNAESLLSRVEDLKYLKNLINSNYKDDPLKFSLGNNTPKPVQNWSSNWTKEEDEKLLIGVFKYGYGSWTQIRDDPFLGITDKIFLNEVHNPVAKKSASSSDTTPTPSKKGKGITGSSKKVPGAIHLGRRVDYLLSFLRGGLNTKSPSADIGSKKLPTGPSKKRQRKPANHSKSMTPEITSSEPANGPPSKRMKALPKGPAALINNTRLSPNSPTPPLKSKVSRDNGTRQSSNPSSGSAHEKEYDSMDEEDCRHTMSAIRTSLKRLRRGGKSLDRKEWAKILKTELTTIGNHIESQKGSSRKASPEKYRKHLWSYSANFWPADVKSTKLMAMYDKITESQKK

## Cc1ccc(CNCCOc2ccc(S(C)(=O)=O)cc2)cc1
[1]
  Percent Effect: -7.67%
[2]
  Percent Effect: -5.48%
[3]
  Percent Effect: 4.35%
[4]
  Percent Effect: -1.11%
Trypanosoma cruzi
  Percent Effect: -2.18%
[5]
  Percent Effect: -0.798%
[6]
  Percent Effect: -3.68%
Homo sapiens
  Percent Effect: 9.56%
[7]
  Percent Effect: 4.17%
[8]
  Percent Effect: -1.24%
[9]
  Percent Effect: 3.43%

## Cc1oc(C)c(C(=O)NCc2ccccc2S(=O)(=O)N(C)C)c1C
[1]
  Percent Effect: -1.39%
[2]
  Percent Effect: 10.5%
[3]
  Percent Effect: 8.5%
[4]
  Percent Effect: 1.67%
Trypanosoma cruzi
  Percent Effect: -3.01%
[5]
  Percent Effect: -3.83%
[6]
  Percent Effect: 8.19%
Homo sapiens
  Percent Effect: 2.68%
[7]
  Percent Effect: 1.47%
[8]
  Percent Effect: 7.32%
[9]
  Percent Effect: -5.82%

## CNC(=O)CS(=O)(=O)C1CCN(S(=O)(=O)c2c(F)cccc2F)CC1
[1]
  Percent Effect: -2.05%
[2]
  Percent Effect: -2.74%
[3]
  Percent Effect: 6.92%
[4]
  Percent Effect: 0.634%
Trypanosoma cruzi
  Percent Effect: 5.68%
[5]
  Percent Effect: -1.82%
[6]
  Percent Effect: 3.9%
Homo sapiens
  Percent Effect: -17.8%
[7]
  Percent Effect: 1.07%
[8]
  Percent Effect: 0%
[9]
  Percent Effect: -1.05%

## COc1cccc(OCC2CCCN(C3CCN(C(C)=O)CC3)C2)c1 (stereo unspecified)
[1]
  Percent Effect: -0.921%
[2]
  Percent Effect: 5.41%
[3]
  Percent Effect: 0.304%
[4]
  Percent Effect: -4.78%
Trypanosoma cruzi
  Percent Effect: -3.67%
[5]
  Percent Effect: 1.43%
[6]
  Percent Effect: 18.4%
Homo sapiens
  Percent Effect: -5.82%
[7]
  Percent Effect: 4.76%
[8]
  Percent Effect: 12.2%
[9]
  Percent Effect: -2.6%

## Cc1ccc(C(=O)NC(C)CN2CCCC2=O)c(=O)[nH]1 (stereo unspecified)
[1]
  Percent Effect: -6.8%
[2]
  Percent Effect: 5.48%
[3]
  Percent Effect: -5.61%
[4]
  Percent Effect: 0.134%
Trypanosoma cruzi
  Percent Effect: -2.94%
[5]
  Percent Effect: 0.455%
[6]
  Percent Effect: 12.8%
Homo sapiens
  Percent Effect: 18.2%
[7]
  Percent Effect: 1.07%
[8]
  Percent Effect: 2.5%
[9]
  Percent Effect: -0.198%

## CN1N=C(C(=O)N(Cc2ccco2)C2CC2)CCC1=O
[1]
  Percent Effect: -3.94%
[2]
  Percent Effect: 0%
[3]
  Percent Effect: 7.53%
[4]
  Percent Effect: 0.679%
Trypanosoma cruzi
  Percent Effect: 1.46%
[5]
  Percent Effect: -1.18%
[6]
  Percent Effect: 9.49%
Homo sapiens
  Percent Effect: 4.75%
[7]
  Percent Effect: 4.25%
[8]
  Percent Effect: 5.2%
[9]
  Percent Effect: 8.43%

## Cc1ccc(C)c(C(=O)CN2C(=O)c3ccccc3CS2(=O)=O)c1
[1]
  Percent Effect: -0.543%
[2]
  Percent Effect: -2.7%
[3]
  Percent Effect: -3.5%
[4]
  Percent Effect: 9.17%
Trypanosoma cruzi
  Percent Effect: 5.79%
[5]
  Percent Effect: 0%
[6]
  Percent Effect: 18.1%
Homo sapiens
  Percent Effect: 12%
[7]
  Percent Effect: -36.5%
[8]
  Percent Effect: -41.5%
[9]
  Percent Effect: 22.1%

## CC(NC(=O)NCCn1ccnc1)c1ccc2c(c1)NC(=O)CO2 (stereo unspecified)
[1]
  Percent Effect: -4.14%
[2]
  Percent Effect: 10.1%
[3]
  Percent Effect: 1.48%
[4]
  Percent Effect: 0.18%
Trypanosoma cruzi
  Percent Effect: -7.65%
[5]
  Percent Effect: -1.52%
[6]
  Percent Effect: -0.409%
Homo sapiens
  Percent Effect: 17.8%
[7]
  Percent Effect: 0.493%
[8]
  Percent Effect: 13.9%
[9]
  Percent Effect: -1.54%

## CCN(CC)C(=O)c1nnc2ccc(N3CCOCC3)cc2n1
[1]
  Percent Effect: -7.46%
[2]
  Percent Effect: 9.33%
[3]
  Percent Effect: -17.9%
[4]
  Percent Effect: 3.43%
Trypanosoma cruzi
  Percent Effect: 7.27%
[5]
  Percent Effect: -7.57%
[6]
  Percent Effect: 14.1%
Homo sapiens
  Percent Effect: 11.4%
[7]
  Percent Effect: 3.17%
[8]
  Percent Effect: 12.8%
[9]
  Percent Effect: -14.1%

## N#CC1(C(=O)NCCCNc2ccc(C(F)(F)F)cn2)CCCC1
[1]
  Percent Effect: 0.186%
[2]
  Percent Effect: -2.63%
[3]
  Percent Effect: 6.89%
[4]
  Percent Effect: 5.29%
Trypanosoma cruzi
  Percent Effect: 0.376%
[5]
  Percent Effect: 1.53%
[6]
  Percent Effect: 7.18%
Homo sapiens
  Percent Effect: 23%
[7]
  Percent Effect: 2.45%
[8]
  Percent Effect: 4.88%
[9]
  Percent Effect: -0.995%

## Cc1cc(CN2CCCC(C)(CO)C2)ccc1F (stereo unspecified)
[1]
  Percent Effect: 0.156%
[2]
  Percent Effect: 5.41%
[3]
  Percent Effect: -7.31%
[4]
  Percent Effect: 1.4%
Trypanosoma cruzi
  Percent Effect: 2.05%
[5]
  Percent Effect: 12.2%
[6]
  Percent Effect: 0.0858%
Homo sapiens
  Percent Effect: 5.91%
[7]
  Percent Effect: -1.07%
[8]
  Percent Effect: 3.7%
[9]
  Percent Effect: -7.89%
